Screening data: PubChem, National Center for Advancing Translational Sciences (NCATS)
ALDH1A1 inh = qHTS Assay for Inhibitors of Aldehyde Dehydrogenase 1 (ALDH1A1); Purified ALDH1A1, NADH fluorescence, propionaldehyde substrate; Potency, µM (titrated, usually from 75.3 µM), for inactives: at the top dose activity, negative = inhibition, hits mostly inhibitors; 7.3% of 220,000 active; active means well fitted inhibition curve with a large enough effect, not every such curve was filed as active; inconclusive means small, poorly fitted or top-dose-only effect, or another doubt; inactive means no such curve, though single readings can be large or run the other way;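 further: potency means the concentration at half of the fitted maximal effect; plate controls were no enzyme wells and a reference inhibitor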
HTT ATP protect = qHTS Multiplex Assay to Identify Dual Action Probes in a Cell Model of Huntington: Cytoprotection (ATP); PC12 HTT-Q103 induced, cytoprotection, ATP luminescence, 40 h; Potency, µM (top dose mostly 56.4 µM), for the others: cytoprotection (ATP increase), hits mostly activators; 0.14% of 230,000 active; further: potency means the concentration at half of the fitted maximal effect; % of control where 0% means no effect; nearly all actives have a fitted effect of over 45% in size
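PC12 cells with ecdysone-inducible HTT exon 1 Q103-GFP, induced with 100 nM tebufenozide and co-treated with library compounds in a dose series (1536-well, 1500 cells/well). Cytoprotection read as ATP content by ATPlite luminescence.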
HPGD block = qHTS Assay for Inhibitors of HPGD (15-Hydroxyprostaglandin Dehydrogenase) | 15-hydroxyprostaglandin dehydrogenase [NAD(+)] (Homo sapiens), P15428 | purified HPGD, NADH fluorescence kinetic, PGE2 substrate | Potency, µM, inactives show top-dose activity change, negative = inhibition, usual class: inhibitors | 4.3% of 150,000 active | AID 894, 2007; active means well fitted inhibition curve with a large enough effect, not every such curve was filed as active; inconclusive means small, poorly fitted or top-dose-only effect, or another doubt; inactive means no such curve, though single readings can be large or run the other way; further: potency means the concentration at half of the fitted maximal effect; on the % scale 0 is the no-effect control and ±100 the full control effect
Target sequence (P15428 whole entry, looked up): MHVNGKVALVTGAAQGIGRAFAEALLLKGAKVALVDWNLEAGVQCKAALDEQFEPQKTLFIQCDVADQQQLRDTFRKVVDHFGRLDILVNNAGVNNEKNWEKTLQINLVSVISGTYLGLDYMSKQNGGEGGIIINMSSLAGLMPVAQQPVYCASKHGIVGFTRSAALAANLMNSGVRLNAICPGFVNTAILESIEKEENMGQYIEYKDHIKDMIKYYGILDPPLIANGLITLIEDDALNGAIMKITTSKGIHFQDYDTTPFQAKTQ
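NADH formation kinetics: reaction with 30 uM PGE2 and 1 mM NAD+ (final), 20 nM enzyme, Tris-HCl pH 8 with Tween 20, after 15 min compound preincubation at room temperature. Fluorescence change, last versus first of five reads.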
HttQ103 aggreg = qHTS Multiplex Assay to Identify Dual Action Probes in a Cell Model of Huntington: Aggregate Formation (GFP); PC12 HttQ103-GFP aggregates, Acumen cytometry, 40 h; Potency, µM (doses to about 46.1 µM), for the others: at the top dose activity change, negative = inhibition, usual class: inhibitors; 1.1% of 220,000 active; AID 1688, 2009; further: potency means the concentration at half of the fitted maximal effect; on the % scale 0 is the no-effect control and ±100 the full control effect; nearly all actives have a fitted effect of over 60% in size
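Huntingtin Q103 exon 1–GFP aggregates in induced PC12 cells (100 nM tebufenozide) were quantified by cytometry from lysates, with compounds dosed in titration.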
JMJD2E inh = qHTS Assay for Inhibitors of Human Jumonji Domain Containing 2E (JMJD2E); Lysine-specific demethylase 4E (Homo sapiens), B2RXH2; AID 2147, 2009; 1.6% of 230,000 active; Potency, µM (doses to about 57.1 µM), inactives show at the top dose activity change, negative = inhibition, actives largely listed as inhibitors; JMJD2E catalytic domain, FDH-coupled NADH fluorescence (FDH is formaldehyde dehydrogenase);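 further: potency means the concentration at half of the fitted maximal effect; 0% = wells with enzyme and -100% = buffer wells without enzyme; nearly all actives have a fitted effect of over 50% in size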
Target sequence (B2RXH2 1-337 limits assumed): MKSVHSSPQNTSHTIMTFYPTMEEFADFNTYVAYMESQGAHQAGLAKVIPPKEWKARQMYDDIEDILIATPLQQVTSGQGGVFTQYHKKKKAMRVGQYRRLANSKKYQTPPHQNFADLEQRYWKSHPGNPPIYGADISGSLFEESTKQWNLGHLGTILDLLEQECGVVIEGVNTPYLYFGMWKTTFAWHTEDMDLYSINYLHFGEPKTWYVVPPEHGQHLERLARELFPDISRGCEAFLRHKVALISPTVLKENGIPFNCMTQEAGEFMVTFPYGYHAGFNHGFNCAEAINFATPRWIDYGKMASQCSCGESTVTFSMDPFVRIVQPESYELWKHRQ
CBFb-RUNX1 inh = qHTS Assay for Compounds Blocking the Interaction Between CBF-beta and RUNX1 for the Treatment of Acute Myeloid Leukemia; Runt-related transcription factor 1 (Homo sapiens) + Core-binding factor subunit beta …; AlphaScreen CBFb-His/RUNX1-biotin binding, biochemical; Potency, µM (doses to about 59.8 µM), inactives show at the highest dose activity, negative = inhibition, hits mostly inhibitors; 230,000 tested, under 10 active; AID 1477, 2009; further: % of control where 0% means no effect
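Bead-based AlphaScreen assay; binding partners His-tagged CBF-beta and biotinylated RUNX1 at 30 nM each. Compound exposure 15 min after a 20-min protein preincubation; bead step 90 min; all steps at room temperature.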
Starred values were filed as active, the others as inactive; ? = inconclusive; / = no result shown; [ ] = remark or other dose. This is a sample that favours compounds with a hit; in the whole collection about 9.8% have one here. Unless noted, the call rests on the fitted dose curve; in most records, active means well fitted curve in the direction sought with a large enough effect; inconclusive means small, poorly fitted or top-dose-only effect, or another doubt; inactive means no such curve, though single readings can be large; an effect the other way counts as inactive or inconclusive.

SMILES	ALDH1A1 inh	HTT ATP protect	HPGD block	HttQ103 aggreg	JMJD2E inh	CBFb-RUNX1 inh
CC(C)CC(=O)Nc1ccnc(-c2ccncc2)n1	-4%	-20%[1.9 µM]	/	-2%[9.22 µM]	-5%	2%
Cc1ccccc1OCC(O)Cn1c(Br)nc2c1c(=O)[nH]c(=O)n2C (stereo unspecified)	-14%	-20%	/	0%	2%	-4%
C#CCOC(=O)[C@H](N)CC(N)=O	0%[13.5 µM]	-6%[10 µM]	-6%	/	/	/
O=C(c1cnn(C(=O)c2ccc(O)cc2)c1)c1ccccc1O	?	/	/	-3%	-2%	-10%
CCN(Cc1ccccc1)S(=O)(=O)c1ccc2c(c1)NC(=O)CC(=O)N2	14µM*	-10%	/	-4%	5%	-4%
CCOC(=O)/C=C(\C)N1N=C(c2ccccc2)CC1c1ccccc1 (stereo unspecified)	1µM*	-43%	/	-2%	?	7%
CCOC(=O)c1c(SC)nc(SC)c2c1CCC2	0%	2%	-4%	-12%	1%	8%
CCN(CC)S(=O)(=O)c1ccc(N2CCOCC2)c(NC(=O)c2cccc3ccccc23)c1	13µM*	3%[10 µM]	-18%	-2%	?	-5%
COC(=O)CNC(=O)[C@@]1(C)C=C[C@@H](Cc2ccccc2)N1C(=O)OC	?	?	-14%	/	-18%	-4%
O=C(CN1C(=O)C2CCCCC2C1=O)Nc1nc(-c2ccccn2)cs1 (stereo unspecified)	22µM*	13%	28µM*	11µM*	?	/
CC1CCCN(C(=O)C2CCN(CC(C)c3ccccc3)CC2)C1 (stereo unspecified)	?	10%[10 µM]	22µM*	-9%	?	0%
CCc1c(C)nc(SCC(=O)N2CCCCC2CC)[nH]c1=O (stereo unspecified)	/	-15%[10 µM]	/	-19%[9.22 µM]	-4%	11%
O=C1Nc2ccccc2N(O)N1c1cc(-c2ccccc2)[nH]n1	11%	/	/	10%	6%	-15%
COc1ccc2nc(-c3ccc(N)cc3)[nH]c2c1	6.3µM*	-57%[10 µM]	?	-4%	4%	7%
O=C(CSc1nc(-c2ccc(Cl)cc2)[nH]c(=O)n1)Nc1cccc(Cl)c1	/	-19%[10 µM]	/	-10%[9.22 µM]	1%	9%
O=C(CSC1=NCCS1)Nc1ccccc1F	8.9µM*	6%	28µM*	3%	-9%	-7%
C=CCn1c(SCc2nc3sc(C(=O)O)c(C)c3c(=O)[nH]2)nnc1-c1ccccc1	?	1%[10 µM]	/	0%	5%	-1%
Oc1ccc(-c2csc(Nc3ncccn3)n2)c(O)c1	21%	-75%	/	14%	7%	-11%
COc1ccc(S(=O)(=O)N2N=C(c3ccc(NS(C)(=O)=O)cc3)CC2c2ccco2)cc1 (stereo unspecified)	22µM*	-44%	/	-11%	?	?
CCc1nc2c(n1O)CCc1nonc1-2	?	-10%	-10%	-18%	-1%	5%
COc1cccc(-n2nnc3c(=O)n(Cc4ccccc4F)cnc32)c1	?	-28%[0.074 µM]	5.6µM*	-5%	-6%	7%
COc1ccc(-n2c(SCC3CNC(=O)O3)nnc2-c2ccc(Cl)cc2)cc1 (stereo unspecified)	8.9µM*	7%[10 µM]	-4%	6%	-2%	3%
CCOC(=O)c1c(C)nc2ccccn12	-12%	4%	-11%	-23%	3%	3%
O=C(Nc1ccc(N2CCCC2)c(Cl)c1)c1ccc([N+](=O)[O-])cc1	5%	-1%[10 µM]	-7%	-2%	7%	2%
COc1cccc(C2c3c(oc4cc(C)c(C)cc4c3=O)C(=O)N2CCCN(C)C)c1 (stereo unspecified)	28µM*	-10%	-11%	-7%	-23%	-7%
SMILES	ALDH1A1 inh	HTT ATP protect	HPGD block	HttQ103 aggreg	JMJD2E inh	CBFb-RUNX1 inh
COc1ccc(NC(=O)c2c(Nc3ccccc3)sc(C(=O)c3ccc(F)cc3)c2N)cc1	-3%	-16%	?	?	39%	?
O=C(COc1ccccc1O)Nc1ccccc1Cl	?	-11%	18µM*	6%	2%	-2%
Cc1c(NC(=O)C(C)N2C(=O)NC3(CCC(C)CC3)C2=O)c(=O)n(-c2ccccc2)n1C (stereo unspecified)	-7%	-28%	/	1%	-2%	-2%
Cc1ccccc1-c1nc(S(=O)(=O)c2ccc(Br)cc2)c(NCc2cccnc2)o1	?	-24%	-17%	?	?	-20%
NC(N)=N/N=C\c1ccc(O)c(C(=O)O)c1	?	1%[10 µM]	?	/	/	/
O=C(c1cccc(Oc2ccccc2)c1)N1CCN(c2ccccn2)CC1	-12%	8%[10 µM]	/	11%	3%	10%
Cc1cc(/C=C2\SC(=S)N(Cc3ccco3)C2=O)c(C)n1-c1cccnc1	0.28µM*	-16%	-15%	?	4%	-6%
CC(C)OP(=O)(c1ccc(N(C)C)cc1)C(O)c1cccnc1 (stereo unspecified)	/	?	/	13%[9.22 µM]	?	8%
COc1ccc(CNC(=O)[C@H](C)[C@H]2C[C@]2(C)[C@H](NC(=O)OCc2ccccc2)c2ccccc2)cc1OC	3.5µM*	-13%	-10%	/	-1%	-3%
O=C(O)c1ccccc1-c1ccccc1C(=O)Nc1ccc2c(c1)Cc1ccccc1-2	8%[13.5 µM]	-2%[10 µM]	-4%	/	/	/
C/C=C(\C)C(=O)NCCN1C2=NC[C@H](C)N2C[C@@H]1Cc1ccc(OC)cc1	-4%	-14%[10 µM]	/	-3%[9.22 µM]	5%	6%
O=C(NCCC1=CCCCC1)c1ccc(Br)o1	3.5µM*	-7%	-17%	5%	4%	9%
Cc1nc(-c2noc(-c3ccc(Cl)cc3)n2)c(C(F)(F)F)o1	16%	22%[10 µM]	/	4%[9.22 µM]	12%	12%
C=CCn1c(-c2cccc(S(=O)(=O)N(CC)CC)c2)n[nH]c1=S	2.2µM*	-38%	/	-24%	-18%	-2%
